According to ChEMBL document CHEMBL3433997, “St. Jude Leishmania screening dataset” (2016):

Tests used:
Type in all cases: functional
[1] = biological target: Solute carrier family 2, facilitated glucose transporter member 1 (Homo sapiens) (UniProt P11166); assay: ST_JUDE_LEISH: Cytotoxicity at 2uM final concentration against transgenic Leishmania Mexicana promastigotes LmGLUT1 that are glucose transport deficient and complemented with the human glucose transporter GLUT1. Activity is measured by DNA content using SYBR green in vitro
Solute carrier family 2, facilitated glucose transporter member 1 (Homo sapiens), sequence (P11166 whole entry): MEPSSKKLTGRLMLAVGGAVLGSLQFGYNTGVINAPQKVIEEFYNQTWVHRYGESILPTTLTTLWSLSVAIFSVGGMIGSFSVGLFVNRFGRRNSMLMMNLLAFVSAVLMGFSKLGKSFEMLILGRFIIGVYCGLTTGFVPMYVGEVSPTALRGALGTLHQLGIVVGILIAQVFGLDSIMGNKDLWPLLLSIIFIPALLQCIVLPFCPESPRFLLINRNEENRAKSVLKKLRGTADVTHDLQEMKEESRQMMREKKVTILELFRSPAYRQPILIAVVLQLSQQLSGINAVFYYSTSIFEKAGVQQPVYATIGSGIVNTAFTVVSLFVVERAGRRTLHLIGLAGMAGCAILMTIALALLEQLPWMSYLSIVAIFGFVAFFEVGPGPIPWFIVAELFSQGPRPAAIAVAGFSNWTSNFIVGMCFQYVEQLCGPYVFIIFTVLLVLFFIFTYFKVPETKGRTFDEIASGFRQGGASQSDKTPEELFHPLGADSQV

[2] = biological target: Hexose transporter 1 (Plasmodium falciparum) (UniProt O97467); assay: ST_JUDE_LEISH: Cytotoxicity at 2uM final concentration against transgenic Leishmania Mexicana promastigotes LmPfHT that are glucose transport deficient and complemented with the Plasmodium falciparum hexose transporter. Activity is measured by DNA content using SYBR green in vitro
[3] = biological target: Glucose transporter (Leishmania mexicana) (UniProt O61059); assay: ST_JUDE_LEISH: Cytotoxicity at 2uM final concentration against transgenic Leishmania Mexicana promastigotes LmGT2 that are glucose transport deficient and complemented with the L. Mexicana glucose transporter 2. Activity is measured by DNA content using SYBR green in vitro

SMILES	inhibition [1] [%]	inhibition [2] [%]	inhibition [3] [%]
Cc1cc(N2CCC(NS(=O)(=O)c3ccccc3)CC2)nc(Nc2cccc(C#N)c2)n1	44.5	41.9	45.6
c1ccc(CN2CCN(c3cc(-c4cncc(-c5ccccc5)c4)nc(-c4ccccc4)n3)CC2)cc1	1.99	2.26	1.99
Cc1cc(N2Cc3ccccc3C2)nc(Nc2ccc(S(=O)(=O)N3CCOCC3)cc2)n1	1.54	2	1.21
CCOc1ccc2[nH]c(C)cc(=NN=Cc3ccccc3)c2c1	3.33	2.11	2.8
O=C(/C=C/c1ccc(Cl)c(Cl)c1)NC1CCC(CN2CCC(c3nc4ccccc4n3CCCO)CC2)CC1 (centres undefined)	0.86	1.32	1.75
CC(Cc1ccc(OCCN2CCN(c3ccc(Cl)cc3)CC2)cc1)NCC(O)c1cccc(C(F)(F)F)c1 (centres undefined)	-2.36	-1.57	0.07
CCc1ccc(NC(=O)c2cccc(CN3CCCN(Cc4ccc(OC)cc4)CC3)c2)cc1	1.52	0.1	0.16
Cc1cc(NC2CCN(CC3CCCCC3)C2)nc(Nc2ccc(Br)cc2)n1 (centres undefined)	-0.39	2.78	0.66
O=C(c1cc(-c2cccs2)n[nH]1)N1CCN(S(=O)(=O)c2ccc(Br)cc2)CC1	0.07	3.88	2.13
Cc1nc(-c2ccc(-c3ccc(C(=O)Nc4ccc(I)c(OCCN5CCCC5)c4)cc3)c(C)c2)no1	3.85	3.48	1.38
Cc1cc(N[C@@H](CC(C)C)C(=O)NCCCOC(C)C)nc(NCCc2ccc(F)cc2)n1	2.71	1.92	0.62
COCCNC(=O)C(CNC(=O)c1ccc2c(c1)OCO2)NC(=O)c1ccc(-c2ccccc2)cc1 (centres undefined)	3.8	0.37	0.64
O=C(NC1CCN(Cc2ccccc2)CC1)c1cc(-c2ccncc2)c(-c2ccc(Cl)c(O)c2)o1	2.8	1.63	0.77
COc1cccc(-c2csc(C(=O)NC3CCCCN(Cc4ccc(C(C)(C)C)cc4)C3)c2)c1 (centres undefined)	4.84	7.61	5.14
O=C(c1ccc(-c2ccc(Cl)cc2)o1)N1CCc2cc3nccc(N4CCN5CCC[C@H]5C4)c3cc21	-1.09	0.64	0.64
Cc1cc(Cl)c(S(=O)(=O)N2CCc3ccccc32)cc1OCC(=O)NC1CCCCC1	2.33	1.17	2.14
CC(=O)COc1c(C2CCN(CCCCNC(=O)c3ccc(-c4ccc(C(F)(F)F)cc4)cc3)CC2)ccc2c1CCCC2	0.29	5.93	0.59

SMILES	inhibition [1] [%]	inhibition [2] [%]	inhibition [3] [%]
COc1cc(-c2nc(-c3ccncc3)c(-c3ccc4c(c3)CCC4=NO)[nH]2)ccc1OCCN1CCN(C)CC1	6.6	6.49	5.31
Nc1c2c(nc3ccc(C(=O)Nc4ccccc4)cc13)CCCC2	4.09	3.96	3.87
Clc1ccc(-c2[nH]c3ccccc3c2CN2CCC(N3CCCCC3)CC2)cc1	15.2	14.7	15.2
Cc1ccc(C2=NNC3(S2)C(=O)N(C)c2ccccc23)cc1 (centres undefined)	5.66	8.24	9.09
Cc1cccc(OCC2CCN(c3ncc(C(=O)NC4CC4)cc3Cl)CC2)c1	0.26	5.86	2.26
COc1ccc(C(=O)NC2CCN(c3ccnc4cc(Cl)ccc34)C2)cc1 (centres undefined)	1.59	1.83	0.51
Cc1nc2nc(N)nc(N)c2c(C)c1Cc1ccccc1	3.29	2.88	1.2
CCc1cc(I)c2c(c1)C(NCCCNc1cc(=O)c3ccccc3[nH]1)CCN2 (centres undefined)	2.28	4.39	1.86
Cc1c(C)c2c(c(C)c1O)CC[C@@](C)(C(=O)N1CCC(CCN3CCC(c4c[nH]c5ccccc45)CC3)CC1)O2	7.87	7	4.66
CCCN/C=N/c1cc(-c2csc(NC(=N)N)n2)cc([N+](=O)[O-])c1	-0.32	-0.62	-2.26
CN1CCN(c2ccc(Nc3nc(N)c4ccn(C5CCC5)c4n3)cc2)CC1	4.19	4.27	2.97
COc1ccc(NC(=O)Nc2ccc(C)c(-c3ccc(C(=O)NCCN4CCCC4)cc3)c2)cc1	-1.56	-2.24	-2.87
Cc1ccc(Cl)c2sc(N3CCN(C(=O)c4ccc([N+](=O)[O-])o4)CC3)nc12	62.4	54.6	27.6
CC1(C)N=C(N)N=C(N)N1c1ccccc1	3.26	3.47	1.32
COc1ccc(CN2CCC(N3CC(c4ccccc4)(c4ccccc4)OCC3=O)C2)c(O)c1 (centres undefined)	-1.54	-0.28	-1.56
CC(C)(C)c1ccc(NC(=O)c2ccc(CN3CCCN(Cc4cccc(F)c4)CC3)cc2)cc1	13.7	13.3	11.8
